Screening data: PubChem, National Center for Advancing Translational Sciences (NCATS)
Rows were chosen to be rich in hits. Some 11% of all compounds tested hit in one or more screens of this group.
NPSR antagonist = blocks cAMP signaling of the human neuropeptide S receptor; Q6W5P4; CHO-NPSR cells, cAMP TR-FRET, antagonist mode; Potency, µM (highest dose often 38.3 µM), hits mostly inhibitors; hit rate 1% among 220,000; AID 1461; active means well fitted curve in the direction sought with a large enough effect; inconclusive means small, poorly fitted or top-dose-only effect, or another doubt; inactive means no such curve, though single readings can be large; an effect the other way counts as inactive or inconclusive; further: nearly all actives have a fitted effect of over 50% in size
PNC inhibitor = blocks assembly of the perinucleolar compartment | PC3M PTB-GFP, PNC prevalence imaging, 16 h; hits give low values | activity change (PNC), negative = inhibition, % at 10 µM | hit rate 3.1% among 140,000 | AID 2417;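 active means readout at or below -70, meaning at least 70% loss of cells showing the perinucleolar compartment, a nuclear body marking cancer cells; inconclusive means readout between -30 and a set limit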
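Compounds are pinned in duplicate onto adhered PC3M cells stably expressing GFP-tagged PTB and incubated 16 h at 37 C. Cells are then fixed, nuclei stained with Hoechst, and PNC-positive cells counted.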
ALDH1A1 inh = inhibitors of human aldehyde dehydrogenase 1A1. P00352. hit rate 7.3% among 220,000. Potency, µM (doses to about 75.3 µM), actives largely listed as inhibitors. AID 1030. Purified ALDH1A1, NADH fluorescence, propionaldehyde substrate
HPGD inh = HPGD (human) dehydrogenase inhibition; hit rate 4.3% among 150,000; purified HPGD, NADH fluorescence kinetic, PGE2 substrate; P15428; Potency, µM, most hits filed as inhibitors
Target sequence (P15428 whole entry, looked up): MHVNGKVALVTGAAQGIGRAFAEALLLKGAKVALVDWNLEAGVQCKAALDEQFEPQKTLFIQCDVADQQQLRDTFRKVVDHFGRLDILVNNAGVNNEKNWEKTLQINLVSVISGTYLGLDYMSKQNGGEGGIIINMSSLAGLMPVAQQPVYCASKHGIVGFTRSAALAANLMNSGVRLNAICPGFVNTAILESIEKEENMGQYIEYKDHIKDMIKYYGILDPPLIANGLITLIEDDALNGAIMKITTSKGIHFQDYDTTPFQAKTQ
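20 nM HPGD preincubated 15 min at room temperature with compound in 50 mM Tris-HCl pH 8, 0.01% Tween 20. Started with 1 mM NAD+ and 30 uM prostaglandin E2; NADH fluorescence (360/450 nm) read 5 times over 30-s intervals, last minus first.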
IMPase Li inh = membrane-permeable IMPase blocker, potentiated with lithium. hit rate 0.35% among 210,000. CHO-M1 cells, IP1 TR-FRET (IP-One), carbachol + lithium. AID 1457. Potency, µM (series often up to 59.4 µM), hits mostly inhibitors; active means well fitted curve in the direction sought with a large enough effect; inconclusive means small, poorly fitted or top-dose-only effect, or another doubt; inactive means no such curve, though single readings can be large; an effect the other way counts as inactive or inconclusive;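 further: IP1 builds up when IMPase is blocked and the TR-FRET signal falls; nearly all actives have a fitted effect of over 50% in size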
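CHO cells stably expressing M1 receptor (2000/well) were cultured 16–30 h, then exposed to compounds with a small lithium addition for 30 min at 37C. IP1 was measured by TR-FRET competition; AC50 from Hill fits.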
IMPase inh = IMPase inhibition in cells; P97697; CHO-M1 cells, IP1 accumulation, HTRF TR-FRET ratio; inhibition (IP1 accumulation), % at 46.1 µM; 120,000 tested, under 10 active; AID 901; active means well fitted curve in the direction sought with a large enough effect in the signal ratio, not every such curve was filed as active; inconclusive means small, poorly fitted or top-dose-only effect, or a change in a side signal; inactive means no such curve, though single readings can be large or run the other way; the % refers to the signal ratio;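 further: cells stimulated with carbachol in lithium chloride buffer; higher means more IMPase inhibition seen as more IP1 and lower FRET ratio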
Target sequence (P97697 whole entry, looked up): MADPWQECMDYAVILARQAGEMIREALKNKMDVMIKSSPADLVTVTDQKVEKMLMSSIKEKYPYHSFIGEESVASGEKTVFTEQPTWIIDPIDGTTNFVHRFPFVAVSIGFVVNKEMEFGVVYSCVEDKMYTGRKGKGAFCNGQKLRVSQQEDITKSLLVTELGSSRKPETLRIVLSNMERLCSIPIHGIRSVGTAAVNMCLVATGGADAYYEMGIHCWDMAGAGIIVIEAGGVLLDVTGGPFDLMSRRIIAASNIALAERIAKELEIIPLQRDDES
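CHO-M1, 2000 cells/well, cultured 16–30 h; cpd up to 46 uM; carbachol (50 uM solution, stimulation buffer w/ 50 mM LiCl, pH 7.4), 30 min 37C; IP-One TR-FRET, 10 min RT; Ex 320/Em 665, 620; Hill-fit AC50.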
Numbers stand for hits; 0 = inactive; ? = inconclusive; - = no result given; [ ] = dose if it differs, or a comment. Unless noted, the call rests on the fitted dose curve; in most records, active means well fitted inhibition curve with a large enough effect (not every such curve was filed as active); inconclusive means small, poorly fitted or top-dose-only effect, or another doubt; inactive means no such curve, though single readings can be large or run the other way.

SMILES | NPSR antagonist | PNC inhibitor | ALDH1A1 inh | HPGD inh | IMPase Li inh | IMPase inh
CCOc1cc(C2C3=C(CCCC3=O)NC3=C2C(=O)CCC3)cc(Cl)c1O | 0 | 0 | 0 | 0 | 0 | 0
CCSc1nnnn1-c1ccccc1 | 0 | 0 | ? | 0 | 0 | 0
CCO/N=C(/C)c1c(O)c(C)c(-c2ccccc2)n(-c2ccccc2)c1=O | 0 | 0 | 0 | 0 | 0 | 0
CC1(C)COC(c2cc([N+](=O)[O-])ccc2Cl)=N1 | 0 | 0 | 0 | 0 | 0 | 0
CN1/C(=C\C=O)C(C)(C)c2ccccc21 | 0 | - | 0 | - | 0 | -
O=C(Cn1cnc2c(nnn2Cc2ccc(F)cc2)c1=O)NCc1ccccc1 | 0 | - | - | - | - | -
Cc1cc(S(=O)(=O)N(Cc2ccccc2)Cc2ccc(N(C)C)cc2)ccc1-n1cnnn1 | 0 | -118.9 | ? | 0 | 0 | 0
O=C(Cn1ncc(Cl)c(Cl)c1=O)N1CCN(S(=O)(=O)c2ccc3ccccc3c2)CC1 | 13µM | 0 | 20µM | - | - | 0
Nc1nc(-c2ccccc2)c(N=Nc2cccnc2)s1 | 0 | - | 20µM | - | 0 | -
CCCCN1C(=O)C(=Nc2cccc3cnccc23)c2ccccc21 | 0 | - | 0.63µM | - | 0 | -
Cc1cc(Sc2ncnc(N)c2[N+](=O)[O-])ncn1 | 0 | - | 0 | - | 0 | -
CN1CCC(=C2c3ccccc3Sc3ccccc32)CC1 | - | - | 0 | 0 | 0 | 0
CCOC(=O)Nc1cc(OCC)c(NC(=O)C2CC2)cc1OCC | 0 | 0 | 0 | 0 | 0 | 0
COc1ccc(C(=O)N=c2nc3ccccn3s2)cc1 | 0 | 0 | 0 | 0 | 0 | 0
CCOC(=O)c1sc(-c2ccc(OC)cc2)cc1NC(C)=O | 0 | 0 | ? | ? | 11µM | -
CCOc1ccccc1NC(=O)Cn1c(=O)n(CCCC(=O)NCc2ccc(C)cc2)c(=O)c2ccccc21 | - | - | - | - | - | 0
CCC(=O)Nc1cc(C)c(NC(=O)c2ccco2)cn1 | 0 | 0 | ? | 0 | 0 | 0
Cc1noc(C)c1CSc1ccccc1C(=O)N1CCN(c2ccccc2)CC1 | 0 | -100 | ? | 0 | 0 | 0
COc1cc(C)nc(NC(=O)COc2ccc(Cl)cc2C)n1 | 0 | ? | 0 | 0 | 0 | 0
Cc1cc(C)nc(SCC(=O)N/N=C/c2cc(C)n(-c3ccccc3C)c2C)n1 | 0 | 0 | 10µM | 0 | 0 | -
O=C(Cn1cnc2c(nnn2Cc2ccc(Cl)cc2)c1=O)c1ccccc1 | 0 | - | ? | - | 0 | -
Cc1cc(C(=O)c2ccc(Cl)cc2)c(NC(=O)CCl)s1 | 0 | 0 | 0.89µM | 0 | 0 | 0
COc1cc([C@@H]2Oc3cc([C@H]4Oc5cc(O)cc(O)c5C(=O)[C@H]4O)ccc3O[C@H]2CO)ccc1O | - | - | ? | 35µM | 0 | 0
O=C(NCCC(c1ccccc1)c1ccccc1)c1cccs1 | 0 | 0 | 0 | 0 | 0 | -
Cn1c(O)c(N=NC(=S)Nc2ccccc2F)c2cc(S(=O)(=O)N3CCOCC3)ccc21 | 0 | - | 0 | - | 0 | -
SMILES | NPSR antagonist | PNC inhibitor | ALDH1A1 inh | HPGD inh | IMPase Li inh | IMPase inh
CC(NC(=S)Nc1ccc(S(=O)(=O)N2CCOCC2)cc1)C1CC2CCC1C2 (stereo not drawn) | 0 | 0 | 20µM | 0 | 0 | -
S=c1[nH]nc(COc2ccc3ccccc3c2)o1 | 0 | 0 | 3.5µM | 0 | 0 | 0
CCOc1ccc(C(=O)NC(=S)Nc2ccccc2N2CCC(C)CC2)cc1[N+](=O)[O-] | 0 | ? | ? | 0 | 0 | 0
Cc1ccn2c(c1)nc(=S)n2C(=O)c1ccccc1 | 0 | 0 | ? | 25.1µM | 0 | -
Cc1ccc(-n2c(N)c(C(=O)N3CCN(C)CC3)sc2=S)cc1 | 0 | ? | 22µM | 11µM | 0 | 0
COc1cc(/C=N/NC(=O)c2ccc(C)nc2)cc([N+](=O)[O-])c1O | 0 | - | 0 | - | 0 | -
Cc1c(-c2ccccc2)nc(N)c(C#N)c1-c1ccco1 | 0 | 0 | ? | ? | ? | 0
CN(C)c1ccc(C(CNC(=O)c2ccc(C#N)cc2)c2c[nH]c3ccccc23)cc1 (stereo not drawn) | 0 | 0 | 14µM | 0 | 0 | -
CCOc1ccc(C(=O)Nc2cc3c(cc2N2CCCC2)n(C)c(=O)c(=O)n3C)cc1OCC | - | - | - | - | - | 0
O=C(Nc1ccccc1C(=O)Nc1nncs1)c1ccccc1 | 0 | - | - | - | - | -
